# Data published in PubChem BioAssay AID588579 (National Center for Advancing Translational Sciences (NCATS), 2011).
# Values joined by “and” are separate entries in the source; they are usually repeats but may differ in a detail not shown here. Equal entries are not always repeated. Among all 400,000 compounds or so, about 2,200 (0.55%) were called active. Not shown: some 1% with an inconclusive outcome. This excerpt belongs to a sample that is enriched for actives. Unmarked numbers belong to inactive results. The call rests on the fitted dose curve; in most records, active means well fitted inhibition curve with a large enough effect; inconclusive means small, poorly fitted or top-dose-only effect, or another doubt; inactive means no such curve, though single readings can be large or run the other way.
# Biological target: DNA polymerase kappa (Homo sapiens) (UniProt Q9UBT6)
# Sequence (Q9UBT6 whole entry, looked up): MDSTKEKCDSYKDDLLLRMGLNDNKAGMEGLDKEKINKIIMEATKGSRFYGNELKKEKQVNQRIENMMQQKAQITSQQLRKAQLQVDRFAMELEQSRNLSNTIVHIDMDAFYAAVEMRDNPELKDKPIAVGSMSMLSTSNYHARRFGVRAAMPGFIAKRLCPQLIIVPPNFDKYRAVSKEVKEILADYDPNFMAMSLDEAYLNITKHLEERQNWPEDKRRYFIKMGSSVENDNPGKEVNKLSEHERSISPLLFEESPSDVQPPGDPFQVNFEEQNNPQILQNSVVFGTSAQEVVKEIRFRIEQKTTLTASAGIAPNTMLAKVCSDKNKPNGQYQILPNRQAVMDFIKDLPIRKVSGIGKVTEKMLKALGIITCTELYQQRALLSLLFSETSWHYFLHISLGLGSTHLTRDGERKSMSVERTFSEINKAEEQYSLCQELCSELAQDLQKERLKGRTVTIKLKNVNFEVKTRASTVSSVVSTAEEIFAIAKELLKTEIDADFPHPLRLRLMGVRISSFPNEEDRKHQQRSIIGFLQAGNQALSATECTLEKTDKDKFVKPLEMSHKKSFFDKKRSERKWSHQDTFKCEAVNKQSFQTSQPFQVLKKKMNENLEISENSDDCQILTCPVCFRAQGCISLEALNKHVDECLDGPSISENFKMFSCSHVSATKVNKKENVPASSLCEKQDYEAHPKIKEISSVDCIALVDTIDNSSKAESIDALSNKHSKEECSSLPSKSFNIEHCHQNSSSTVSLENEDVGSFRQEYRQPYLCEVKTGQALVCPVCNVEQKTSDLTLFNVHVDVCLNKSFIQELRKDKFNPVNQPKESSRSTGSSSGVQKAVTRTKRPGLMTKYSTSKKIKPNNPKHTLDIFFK
# Experiment: qHTS for Inhibitors of Polymerase Kappa
# Conditions: purified Pol kappa, fluorescent DNA synthesis assay, 10 min; series mostly up to 107 µM; activity, negative = inhibition: at the top concentration
# In short: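 First, compounds were pin-transferred onto 10 nM Pol kappa. After 15 min at room temperature, substrate was added to 50 nM final. Fluorescence was then measured kinetically at 0 and 10 min.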
# On the % scale 0 is the no-effect control and ±100 the full control effect; potency means the concentration at half of the fitted maximal effect.
Compound,"activity, negative = inhibition",Potency
Cc1ccc(/C=C/C(=O)Nc2ccc([N+](=O)[O-])c(NC(=O)/C=C/c3ccc(C)o3)c2)o1,–,28.2 µM (active)
c1ccc(CSc2nnc(-c3ccco3)c(-c3ccco3)n2)cc1,–,20 µM (active)
COc1ccc2c(=O)cc(-c3ccccc3)oc2c1O,-8.18% [at 19.4 µM],–
CC(=O)/C(C)=N\O,-8.23% [at 19.4 µM],–
COCCn1c(=O)c(-c2cc(F)cc(F)c2)nc2cnc(N3CCNCC3)nc21,1.68% [at 60.1 µM],–
CC(=O)Nc1ccc(S(=O)(=O)NC2(C(F)(F)F)C(=O)NC(C)=C2C#N)cc1 (stereo not drawn),–,79.4 µM (active)
Clc1ccccc1CSc1nnc(-c2ccco2)c(-c2ccco2)n1,–,35.5 µM (active)
C=C(C)C1CC=C(C)C(O)C1 (stereo not drawn),-10.7% [at 60.1 µM],–
Cc1nn2c3cc(N4CCOCC4)ccc3nc2c2ccccc12,-17.6%,–
COc1cccc(NC(=O)COC(=O)c2ccc3ccccc3n2)c1,-11.1%,–
COC(=O)N1CCC2(CCCN(c3ccncc3)C2)CC1,-15.3% [at 60.1 µM],–
O=C(NC(=S)Nc1ncccn1)c1ccccc1Br,-4.19%,–
C=C[C@](C)(O)CCC1C(=C)CCC2[C@@](C)(CO)CCC[C@@]12C (stereo partly drawn),-3.85% [at 60.1 µM],–
Oc1ccc2c(c1)OCC1c3cc4c(cc3OC21)OCO4 (stereo not drawn),-7.99% [at 60.1 µM],–
CC(=O)Nc1ccc(S(=O)(=O)NC2(C(F)(F)F)C(=O)Nc3c2c(=O)[nH]c(=O)n3Cc2ccccc2)cc1 (stereo not drawn),-24.4%,–
COCCNc1ccnc(-c2cccc(NS(C)(=O)=O)c2)n1,-1.6% [at 60.1 µM],–
NC(=O)C[n+]1cccc(C(N)=O)c1,-6.13%,–
OCCN1CCN(CC/C=C2\c3ccccc3Sc3ccc(C(F)(F)F)cc32)CC1,-8.78% [at 12 µM],–
FC(F)(F)c1ccccc1-c1nc(-n2ccnc2)c2ccccc2n1,0.364% [at 60.1 µM],–
Cc1ccc(-c2nnc(SCC(=O)NCc3ccccc3)nc2-c2ccc(C)cc2)cc1,-7.44% [at 60.1 µM],–
COc1ccc(OCc2n[nH]c(=S)n2N)cc1,-22.5%,–
O=C(COC(=O)c1cc(S(=O)(=O)N2CCOCC2)ccc1Cl)NCCc1ccccc1,-3.4%,–
Cc1cc2oc(=O)cc(-c3ccccc3)c2c(C)c1/C=C/c1ccc(F)cc1,-17.6% [at 60.1 µM],–
O=C(c1ccc(CS(=O)(=O)c2ccccc2)o1)N1CCN(c2ccccc2)CC1,–,79.4 µM (active)
CCc1nnc(NC(=O)CCC(=O)NCc2ccccc2OC)s1,-16.7%,–
O=c1ccn([C@@H]2O[C@H](COP(=O)(O)OP(=O)(O)OP(=O)(O)O)[C@@H](O)[C@H]2O)c(=O)[nH]1,4.9% [at 19.4 µM],–
COc1c(O)cc2oc(-c3ccc(O)c(O)c3)cc(=O)c2c1O,–,5.01 µM (active) and 752 nM (active)
COc1ccc(-c2oc3ncnc(NCCCO)c3c2-c2ccc(OC)cc2)cc1,-15.8%,–
